# Reference: PubChem BioAssay AID1645870 (National Center for Advancing Translational Sciences (NCATS), 2021)
# Values joined by “and” are separate entries in the source; they are usually repeats but may differ in a detail not shown here. Equal entries are not always repeated. The whole screen tested about 59,000 compounds, of which about 1,500 (2.5%) were called active. Inconclusive results (about 10%) are left out. Calls come from the whole dose curve; as a rule, active = well fitted inhibition curve with a large enough effect; inconclusive = small, poorly fitted or top-dose-only effect; inactive = flat fitted curve, though single readings scatter. Shown is part of a subset that was picked to be rich in actives. A call without a number means that no potency is given here.
# Target: N-terminal Xaa-Pro-Lys N-methyltransferase 1 (Homo sapiens) (UniProt Q9BV86)
# Sequence (Q9BV86 whole entry, looked up): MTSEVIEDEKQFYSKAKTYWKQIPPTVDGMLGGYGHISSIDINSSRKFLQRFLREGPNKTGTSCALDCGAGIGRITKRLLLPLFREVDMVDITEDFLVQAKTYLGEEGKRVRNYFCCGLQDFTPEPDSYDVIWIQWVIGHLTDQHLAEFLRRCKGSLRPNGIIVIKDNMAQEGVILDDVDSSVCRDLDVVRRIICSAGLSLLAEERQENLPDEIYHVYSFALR
# Assay: Primary qHTS for Inhibitors of N-terminal methyltransferase 1 (NTMT1): MTaseGlo Assay; note: nearly all actives have a fitted effect of over 65% in size
# Settings: NTMT1 MTase-Glo SAH luminescence, purified enzyme; series mostly up to 114 µM
# Description: Assay Submitter (PI): Rong Huang Ph.D.
# Purdue University, West Lafayette, IN 47907
# The N-terminal methytransferase 1 is the first methyltransferase that methylates protein alpha-N-amines and plays an important role in regulating cell mitosis, chromatin interactions and DNA repair. It is observed to be over-expressed in various cancer patient tissues like malignant melanoma and colorectal cancer tissues. Knockdown of NTMT1 in cancer cells causes cell mitotic defects and enhances sensitivity to DNA damaging chemotherapeutics. […] These critical cellular processes in which NTMT1 is implicated, coupled with emerging links to cellular dysfunction, strengthen the inference that NTMT1 is a compelling novel anticancer target. Progress have been made in understanding the molecular properties of NTMT1 and the biological consequences of protein alpha-N-terminal methylation, but there are no specific small molecule probes available for NTMT1 to fully characterize its MTase activity. To address this unmet need, a panel of assay is created and established to enable quantitative high-throughput screening (qHTS) for novel, potent, and selective small molecule NTMT1 inhibitors. Two orthogonal qHTS that use different reagents (ThioGlo vs. MTaseGlo) are developed for primary robotic screening against the NCATS chemical library of more than 400,000 small molecules. Identified inhibitors are reacquired, validated, and further characterized.
# MTaseGlo Assay is a luminescence screen that measure the activity of methyltransferases based on the reaction product S-adenosyl homocysteine (SAH). The substrate SAM is converted to SAH upon enzyme activation. MTase-Glo reagent and detection solution convert SAH to ATP and measure the light from the luciferase reaction.
# Materials: NTMT1 enzyme, substrate SPKRIA, control peptide RCC1-6 is provided by the Huang laboratory.
# SEQUENCE No. (e.g., 1, 2, 3, etc.); […] (e.g., Cells, Incubation, Reagent, etc.); VALUE; DESCRIPTION
# 1; Enzyme; 3 uL; Dispense enzyme mixture (final concentrations of 125 nM NTMT1 and 100 uM SAM) into Greiner 1536-well white / solid bottom assay plate (Greiner Bio One, Monroe, NC).
# 2; Compounds; 23 nL; Compounds and controls were transferred via a Kalypsys Pin Tool (Wako USA) equipped with a 1536-slotted pin array (Wako Automation, Richmond, VA)
# 3; Incubation; 15 min; Incubate at room temperature
# 4; Substrate; 1 uL; Dispense 1 uL of substrate at final concentration of 1 uM. Buffer solution was dispensed in control wells. The assay plate was covered with metal lids.
# 5; Incubation; 30 min; Incubate at room temperature, protected from lights.
# 6; Reagent; 1 uL; Dispensed 5x MTase-Glo detection reagent (R) into the assay plate. The plate was covered with metal lids.
# 7; Incubation; 30 min; Incubate the assay plates at room temperature in the dark to allow for SAH to be converted to ADP.
# 8; Reagent; 5 uL; Dispense 5 uL of 1x MTase-Glo Detection Solution (R) to allow for ADP to be converted to ATP which was then detected with a luciferase reaction.
# 9; Centrifuge; 15 sec; Centrifuge the assay plate for 15 seconds at 1000 RPM.
# 10; Incubation; 30 min; Assay plates were incubation at room temperature in the dark.
# 11; Detection; Luminescence; Plates were read on ViewLux detector (PerkinElmer). Data were normalized to no-enzyme (0% activity) and no-inhibitor (DMSO; 100%) controls, and the resulting percent inhibition data were fitted to a 4-parameter Hill equation using GraphPad Prism.
# Potency is the fitted concentration of half-maximal effect.
row,SMILES,Potency
1,Cc1cc(Oc2ccc3nc(COc4ccc(CC5SC(=O)NC5=O)cc4)n(C)c3c2)cc(C)c1N (configuration not stated),inactive
2,CC1=C(C(=O)Nc2ccccc2C)C(c2ccccc2Br)N=C(Nc2nc3ccccc3o2)N1 (configuration not stated),inactive
3,Cc1nn2c(=O)cc(COC(=O)c3cccc(NC(=O)COc4ccccc4Cl)c3)nc2s1,inactive
4,COc1cc2ncnc(Nc3cccc(Cl)c3F)c2cc1OC(=O)N1CCN(C)C[C@H]1C,35.5 µM (active) and 39.8 µM (active)
5,CCNC(=O)C#Cc1ccc2c(C(=Nc3ccc(CN(C)C)cc3)c3ccccc3)c(O)[nH]c2c1,31.6 µM (active)
6,COc1ccc(C2Nc3ccccc3C(=O)N2Cc2cccc(OC)c2OC)cc1COc1c(C)cc(NC(C)=O)cc1C (configuration not stated),inactive
7,CCCCc1nn2c(=O)cc(COC(=O)c3cccc(NC(=O)COc4ccccc4)c3)nc2s1,inactive
8,Cc1ccccc1NC(=O)c1c(NC(=O)c2ccccc2F)sc2c1CCC(C)C2 (configuration not stated),inactive
9,C=CC(=O)Nc1ccc2ncnc(Nc3ccc(OCc4cccc(F)c4)c(Cl)c3)c2c1,inactive
10,Cc1cc(NS(=O)(=O)c2cc3c(cc2F)NC(=O)CC3)ccc1F,inactive
11,O=C(Nc1ccc(Cl)c(Cl)c1)Nc1nnc(N2CCNCC2)s1,50.1 µM (active)
12,COc1ccc(Cn2ccn(CC(=O)Nc3cc(C)ccc3C)c(=O)c2=O)cc1,79.4 µM (active)
13,O=S(=O)(NC1CCN(S(=O)(=O)c2ccc3c(c2)OCCO3)CC1)c1c(F)cccc1F,inactive
14,CCC(C(=O)Nc1cccc(Cl)c1C)n1nc(-c2ccc(C)cc2)ccc1=O (configuration not stated),79.4 µM (active)
15,CCN(CC)CCNC(=O)c1cc(S(C)(=O)=O)ccc1OC,inactive
16,C=C1C[C@@H]2CC[C@@]34C[C@H]5O[C@H]6[C@@H](O3)[C@H]3O[C@H](CC[C@@H]3O[C@H]6[C@H]5O4)CC(=O)C[C@@H]3[C@@H](OC)[C@@H](C[C@H](O)CN)O[C@H]3C[C@H]3O[C@@H](CC[C@@H]1O2)C[C@@H](C)C3=C,inactive
17,O=C(CNC(=O)c1ccc(Cl)cc1Cl)OC(C(=O)Nc1cc(C(F)(F)F)ccc1Cl)c1ccccc1 (configuration not stated),inactive
18,CS(=O)(=O)c1ccc(C(=O)OCC(=O)N2CCC(c3ccccc3)CC2)cc1[N+](=O)[O-],inactive
19,Cc1sc(NC(=O)Cc2ccc3c(c2)OCO3)nc1-c1ccc2c(c1)CCN2,inactive
20,Cc1ccc(C(=O)Nc2ccc(S(=O)(=O)Nc3nccs3)cc2)cc1C,inactive
21,O=C(Nc1ccc(S(=O)(=O)Nc2nccs2)cc1)C1CC(OCc2ccccc2)C1 (configuration not stated),inactive
22,Cc1ccc(-c2ccc(=O)n(CCNC(C)c3ccco3)n2)cc1 (configuration not stated),inactive
23,O=C(CNC(=O)c1ccc(Cl)c(C(F)(F)F)c1)OC(C(=O)Nc1cc(C(F)(F)F)ccc1Cl)c1ccccc1 (configuration not stated),inactive
24,COc1ccc(C2Nc3ccccc3C(=O)N2Cc2ccccc2)cc1COc1ccc(C(N)=O)cc1 (configuration not stated),inactive

row,SMILES,Potency
1,CNc1oc(-c2cccc(Cl)c2Cl)nc1C#N,inactive
2,O=C1CCCC2=C1[C@@]1(CCC(c3ccccc3)C1)N=C(Nc1nc3ccccc3o1)N2 (some centres not stated),inactive
3,CCOc1cc(C(C)(C)C)ccc1C1=N[C@@](C)(c2ccc(Cl)cc2)[C@@](C)(c2ccc(Cl)cc2)N1C(=O)N1CCN(CC(=O)N2CCOCC2)CC1,inactive
4,C[C@H](NC(=O)c1c(N)nn2cccnc12)c1cc2cccc(C#Cc3cnn(C)c3)c2c(=O)n1-c1ccccc1,inactive
5,CCOc1ccc(CCNC(=O)c2cc3sccc3n2CCN2CCOCC2)cc1OCC,inactive
6,CCOc1cc2[nH]c(=O)n(Cc3ccc(C(=O)NCCN(CC)CC)cc3)c(=O)c2cc1OCC,inactive
7,Nc1ccc2c(=O)n3nc(Nc4ccc5c(c4)CCC5)sc3nc2c1,inactive
8,O=C1CC(c2c[nH]c3ccc(F)cc23)C(=O)N1 (configuration not stated),inactive
9,CCCN(CCC)CCCNC(=O)Cn1ncc2c3ccccc3n(Cc3ccccc3)c2c1=O,inactive
10,O=C(Cc1ccc(Cl)c(Cl)c1)Nc1ccc([S+](=O)([O-])Nc2cccc([N+](=O)[O-])c2)cc1,inactive
11,COc1ccc(C(=O)N(Cc2ccccc2)Cc2ccc(OC)c(COc3ccc(NC(C)=O)cc3)c2)c(O)c1,inactive
12,COc1cc2nc(Nc3ccccc3)nc(NC3CC3)c2cc1OC,50.1 µM (active)
13,Cc1cc(C)c(/C=C2\C(=O)Nc3ccccc32)[nH]1,inactive
14,CC(=O)Oc1ccccc1C(=O)Nc1ncc([N+](=O)[O-])s1,25.1 µM (active)
15,COC(=O)c1ccccc1NC(=O)c1ccc(C#N)cc1,inactive
16,Cc1cc(N[S+](=O)([O-])c2ccc(NC(=O)Cc3ccc(F)c(C(F)(F)F)c3)cc2)no1,inactive
17,Cc1c(Cl)cccc1NC(=O)N1CCN(C(=O)c2nsc3ccccc23)CC1,inactive
18,O=C(Nc1ccccn1)c1sc2ccc([N+](=O)[O-])cc2c1Cl,inactive
19,CNc1oc(-c2ccc(-c3ccccc3)cc2)nc1C#N,inactive
20,O=S1(=O)N=C(Oc2cccc(Br)c2)c2ccccc21,inactive
21,CCN(CCCNC(=O)Cn1ncc2c3ccccc3n(C)c2c1=O)Cc1ccccc1,inactive
22,Cc1cccc(N2CCN(C(=O)c3cc4c(=O)oc5ccccc5c4s3)CC2C)c1 (configuration not stated),inactive
23,Fc1cc(Nc2nc(-c3ccncc3)nc3ccccc23)ccc1-n1cncn1,inactive
